These results are taken from PubChem BioAssay (NCI).

Structures are written as SMILES. Values joined by “and” are separate entries in the source; they are usually repeats but may differ in a detail not shown here. Equal values may be shown once. The panel holds about 79,000 compounds, 15% with a hit somewhere; the sample as a whole holds those more often. The source holds several records for some structures; these can differ, active in one and inactive in another. Active and inactive are the calls of the source. No stated cut-off is given here; in the data, active means growth inhibition above about 70%; inactive means the rest.

Assay [1] in a line: NCI Yeast Anticancer Drug Screen. Data for the rad50 strain (AID 155).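 Further: 0% = growth of vehicle-only cultures of the same strain.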 Conditions: S. cerevisiae rad50 strain growth inhibition, stronger effect = higher value. The method in brief:
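Vehicle-treated cultures provide the reference for the growth inhibition reported for compound-exposed, repair-deficient yeast.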

A short description of assay [2]: NCI Yeast Anticancer Drug Screen. Data for the mec2-1 strain (AID 157). The conditions noted are these: S. cerevisiae mec2-1 strain, stronger effect = higher value. The method in brief: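 mec2-1 yeast strain, carrying an alteration in DNA damage repair or cell cycle control, was exposed to compounds; growth inhibition was measured relative to vehicle-treated controls.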
Assay [3] is described as follows: NCI Yeast Anticancer Drug Screen. Data for the sgs1 mgt1 strain (AID 161).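 Further: 0% = growth of cultures given vehicle only.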 Conditions: S. cerevisiae sgs1 mgt1 strain, stronger effect = higher value. The method in brief:
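Yeast cells carrying a defined DNA-repair defect were exposed to test compounds. Growth inhibition was measured relative to vehicle-treated controls.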

The nature of assay [4]: NCI Yeast Anticancer Drug Screen. Data for the cln2 rad14 strain (AID 165).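 Further: 0% = growth equal to vehicle treated cultures.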 The conditions noted are these: S. cerevisiae cln2 rad14 strain, stronger effect = higher value. The method in brief:
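Yeast carrying cln2 and rad14 alterations (cell cycle control and DNA damage repair) were exposed to compounds. Growth inhibition was measured against vehicle-treated controls.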

Assay [5] can be described thus: NCI Yeast Anticancer Drug Screen. Data for the bub3 strain (AID 167). Conditions: S. cerevisiae bub3 mutant strain, stronger effect = higher value. The method in brief:
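Mutant yeast screening strain plus compound; vehicle-treated cultures serve as the 0% inhibition reference.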

Assay [6] is described as follows: NCI Yeast Anticancer Drug Screen. Data for the mlh1 rad18 strain (AID 175). The conditions noted are these: S. cerevisiae mlh1 rad18 strain growth inhibition, stronger effect = higher value. The method in brief: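 Growth inhibition of the yeast strain was measured after compound exposure and expressed relative to vehicle-treated controls. The strain carries defined defects in DNA damage repair.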

The mark [7] stands for this setting: at 5.0 µM (retest, dose inferred, filed as 0.5).
Where [8] appears, read: at 50.0 µM (retest, dose inferred, filed as 5.0).

`O=c1[nH]c(=O)n(C2OC(CO)C(O)C2O)cc1F` (stereo unspecified): the growth inhibition in assay [1] (setting [7]) is 21% (inactive) and 30% (inactive); in assay [1] (setting [8]), 96% (active) and 95% (active); in assay [1] (at 50.0 µM) it was 96.2% (active) and 93% (active); in assay [2] (setting [7]), 42% (inactive) and 39% (inactive); in assay [2] (setting [8]), 99% (active); in assay [2] (at 50.0 µM), 97.3% (active) and 97.8% (active). Also, the growth inhibition was 65% (inactive) and 80% (active) in assay [3] (setting [7]); 98% (active) in assay [3] (setting [8]); 97.8% (active) and 96.1% (active) in assay [3] (at 50.0 µM); 15% (inactive) and 24% (inactive) in assay [4] (setting [7]); 96% (active) and 98% (active) in assay [4] (setting [8]); 90.5% (active) and 92.2% (active) in assay [4] (at 50.0 µM). In addition, the growth inhibition in assay [5] (setting [7]) is 5% (inactive) and -1% (inactive); in assay [5] (setting [8]) it was 98% (active) and 97% (active); in assay [5] (at 50.0 µM), 96.3% (active) and 90.2% (active); in assay [6] (setting [7]) it was 24% (inactive) and 6% (inactive); in assay [6] (setting [8]) it was 97% (active) and 96% (active); in assay [6] (at 50.0 µM) it was 94.8% (active) and 92.2% (active).

For `O/N=C/c1cc(I)c(O)c(I)c1`, the growth inhibition was 99% (active) in assay [1] (setting [7]); 98% (active) in assay [1] (setting [8]); 98.8% (active) in assay [1] (at 50.0 µM); 97% (active) in assay [2] (setting [7]); 99% (active) in assay [2] (setting [8]); 98.2% (active) in assay [2] (at 50.0 µM). Besides, the growth inhibition in assay [3] (setting [7]) was 99% (active); in assay [3] (setting [8]) it was 99% (active); in assay [3] (at 50.0 µM) it was 98.8% (active); in assay [4] (setting [7]) it was 99% (active); in assay [4] (setting [8]), 98% (active); in assay [4] (at 50.0 µM), 98.3% (active). Further, the growth inhibition is 99% (active) in assay [5] (setting [7]); 99% (active) in assay [5] (setting [8]); 98.8% (active) in assay [5] (at 50.0 µM); 98% (active) in assay [6] (setting [7]); 98% (active) in assay [6] (setting [8]); 98.5% (active) in assay [6] (at 50.0 µM).

Regarding `O=C1c2cccc(O)c2C(=O)c2cccc(O)c21`, the growth inhibition in assay [1] (setting [7]) is 6% (inactive); in assay [1] (setting [8]), 17% (inactive); in assay [1] (at 50.0 µM), 20.7% (inactive) and 33.4% (inactive); in assay [2] (setting [7]), 9% (inactive); in assay [2] (setting [8]) it was 17% (inactive); in assay [2] (at 50.0 µM) it was 12.1% (inactive) and 22.7% (inactive). The growth inhibition is 0% (inactive) in assay [3] (setting [7]); 7% (inactive) in assay [3] (setting [8]); 18.1% (inactive) and 82.8% (active) in assay [3] (at 50.0 µM); 4% (inactive) in assay [4] (setting [7]); 24% (inactive) in assay [4] (setting [8]); 12.4% (inactive) and -23.5% (inactive) in assay [4] (at 50.0 µM). Further, the growth inhibition in assay [5] (setting [7]) is 4% (inactive); in assay [5] (setting [8]) it was 1% (inactive); in assay [5] (at 50.0 µM) it was 6% (inactive) and 30.1% (inactive); in assay [6] (setting [7]), 7% (inactive); in assay [6] (setting [8]), 39% (inactive); in assay [6] (at 50.0 µM) it was 6.5% (inactive) and 76.8% (active).

Consider `CC(=O)Nc1c(Cl)c(Cl)c2c(c1Cl)Cc1cc(Cl)ccc1-2`, for which the growth inhibition in assay [1] (setting [7]) is 99% (active); in assay [1] (setting [8]), 99% (active); in assay [1] (at 50.0 µM), 98.2% (active); in assay [2] (setting [7]), 99% (active); in assay [2] (setting [8]) it was 99% (active); in assay [2] (at 50.0 µM), 98% (active). Moreover, the growth inhibition in assay [3] (setting [7]) was 99% (active); in assay [3] (setting [8]) it was 49% (inactive); in assay [3] (at 50.0 µM), 96.1% (active); in assay [4] (setting [7]) it was 97% (active); in assay [4] (setting [8]) it was 99% (active); in assay [4] (at 50.0 µM) it was 95.5% (active). Further, the growth inhibition is 99% (active) in assay [5] (setting [7]); 99% (active) in assay [5] (setting [8]); 98.3% (active) in assay [5] (at 50.0 µM); 99% (active) in assay [6] (setting [7]); 99% (active) in assay [6] (setting [8]); 98.5% (active) in assay [6] (at 50.0 µM).

In the case of `Cc1c(OCc2cccc3ccccc23)ccc2c(=O)cc(SCCN3CCOCC3)oc12`, the growth inhibition in assay [1] (setting [7]) was 10% (inactive); in assay [1] (setting [8]) it was 25% (inactive); in assay [1] (at 50.0 µM), 65.7% (inactive); in assay [2] (setting [7]), -1% (inactive); in assay [2] (setting [8]), 13% (inactive); in assay [2] (at 50.0 µM), 30.2% (inactive). The growth inhibition in assay [3] (setting [7]) was 6% (inactive); in assay [3] (setting [8]), 49% (inactive); in assay [3] (at 50.0 µM), 83% (active); in assay [4] (setting [7]) it was 5% (inactive); in assay [4] (setting [8]) it was 37% (inactive); in assay [4] (at 50.0 µM), 25.1% (inactive). The growth inhibition is 7% (inactive) in assay [5] (setting [7]); 47% (inactive) in assay [5] (setting [8]); 13.6% (inactive) in assay [5] (at 50.0 µM); 7% (inactive) in assay [6] (setting [7]); 35% (inactive) in assay [6] (setting [8]); 73.3% (active) in assay [6] (at 50.0 µM).

As for `CCC(C)(C)c1cc(O)c(C(C)(C)CC)cc1O`, the growth inhibition is 10% (inactive) in assay [1] (setting [7]); 88% (active) in assay [1] (setting [8]); 0.35% (inactive) and 93.2% (active) in assay [1] (at 50.0 µM); 3% (inactive) in assay [2] (setting [7]); 67% (inactive) in assay [2] (setting [8]); -22.4% (inactive) and 93.3% (active) in assay [2] (at 50.0 µM). Moreover, the growth inhibition in assay [3] (setting [7]) was -3% (inactive); in assay [3] (setting [8]) it was 91% (active); in assay [3] (at 50.0 µM) it was 11.3% (inactive) and 88% (active); in assay [4] (setting [7]) it was 18% (inactive); in assay [4] (setting [8]), 84% (active); in assay [4] (at 50.0 µM), -15.2% (inactive) and 84.8% (active). For the same compound, the growth inhibition in assay [5] (setting [7]) was 23% (inactive); in assay [5] (setting [8]), 91% (active); in assay [5] (at 50.0 µM), 20.2% (inactive) and 92.3% (active); in assay [6] (setting [7]), 10% (inactive); in assay [6] (setting [8]), 81% (active); in assay [6] (at 50.0 µM), 9.45% (inactive) and 91.8% (active).

Take `Nc1cc2c(cc1Cl)[nH]c(=O)c1cc(Cl)ccc12`: the growth inhibition in assay [1] (setting [7]) is 46% (inactive); in assay [1] (setting [8]), 65% (inactive); in assay [1] (at 50.0 µM) it was 86.2% (active); in assay [2] (setting [7]), 27% (inactive); in assay [2] (setting [8]) it was 14% (inactive); in assay [2] (at 50.0 µM) it was 3.6% (inactive). Also, the growth inhibition was 26% (inactive) in assay [3] (setting [7]); 17% (inactive) in assay [3] (setting [8]); 18.3% (inactive) in assay [3] (at 50.0 µM); 10% (inactive) in assay [4] (setting [7]); 6% (inactive) in assay [4] (setting [8]); -0.9% (inactive) in assay [4] (at 50.0 µM). For the same compound, the growth inhibition in assay [5] (setting [7]) was 39% (inactive); in assay [5] (setting [8]), 10% (inactive); in assay [5] (at 50.0 µM), -11.3% (inactive); in assay [6] (setting [7]) it was 38% (inactive); in assay [6] (setting [8]), 40% (inactive); in assay [6] (at 50.0 µM), 22.6% (inactive).
